# Legend:
# Assay in all cases: SPOT peptide array binding signal intensity (averaged, normalized) (arbitrary units (background-subtracted, floor 0; scale differs between SH3 domains)); higher = stronger binding of the SH3 domain to the peptide
# CaNbp2 = molecular target: CaNbp2
# How it was run: (§1)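 Spot intensities were captured after detection with anti-GST antibody, an HRP-linked anti-mouse secondary and luminol, and quantified with Genespotter. The probes were GST-fused SH3 domains from four yeast species, produced in E. coli BL21(DE3), purified on glutathione Sepharose and incubated at 10 μg/ml overnight at 4°C on cellulose-bound synthetic 15-mer peptides with cysteines replaced by serines. Binding signal is the normalized, background-subtracted spot intensity averaged over replicates, and its arbitrary units differ between domains.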
# CaRvs167 = molecular target: CaRvs167
# How it was run: as §1
# CaRvs167-3 = molecular target: CaRvs167-3
# How it was run: as §1
# CaSho1 = molecular target: CaSho1
# How it was run: as §1
# CaSla1-D1-D2 = molecular target: CaSla1-D1-D2
# How it was run: as §1
# CaSla1-D3 = molecular target: CaSla1-D3
# How it was run: as §1
# ScAbp1 = molecular target: ScAbp1
# How it was run: as §1
# ScBbc1 = molecular target: ScBbc1
# How it was run: as §1
# ScBem1-D1 = molecular target: ScBem1-D1
# How it was run: as §1
# ScBzz1-D1 = molecular target: ScBzz1-D1
# How it was run: as §1
# ScBzz1-D2 = molecular target: ScBzz1-D2
# How it was run: as §1
# ScCyk3 = molecular target: ScCyk3
# How it was run: as §1
# ScFus1 = molecular target: ScFus1
# How it was run: as §1
# ScHof1 = molecular target: ScHof1
# How it was run: as §1
# ScHse1 = molecular target: ScHse1
# How it was run: as §1
# ScLsb1 = molecular target: ScLsb1
# How it was run: as §1
# ScLsb2 = molecular target: ScLsb2
# How it was run: as §1
# ScLsb3 = molecular target: ScLsb3
# How it was run: as §1
# ScLsb4 = molecular target: ScLsb4
# How it was run: as §1
# ScMyo3 = molecular target: ScMyo3
# How it was run: as §1
# ScMyo5 = molecular target: ScMyo5
# How it was run: as §1
# ScNbp2 = molecular target: ScNbp2
# How it was run: as §1
# ScPex13 = molecular target: ScPex13
# How it was run: as §1
# ScRvs167 = molecular target: ScRvs167
# How it was run: as §1
# ScSho1 = molecular target: ScSho1
# How it was run: as §1
# ScSla1-D1-D2 = molecular target: ScSla1-D1-D2
# How it was run: as §1
# ScSla1-D3 = molecular target: ScSla1-D3
# How it was run: as §1
# SpAbp1-D1 = molecular target: SpAbp1-D1
# How it was run: as §1
# SpBbc1 = molecular target: SpBbc1
# How it was run: as §1
# SpBzz1-D1 = molecular target: SpBzz1-D1
# How it was run: as §1
# SpBzz1-D2 = molecular target: SpBzz1-D2
# How it was run: as §1
# SpCyk3 = molecular target: SpCyk3
# How it was run: as §1
# SpHof1 = molecular target: SpHof1
# How it was run: as §1
# SpHof1-2 = molecular target: SpHof1-2
# How it was run: as §1
# SpHof1-3 = molecular target: SpHof1-3
# How it was run: as §1
# SpHse1 = molecular target: SpHse1
# How it was run: as §1
# SpLsb1 = molecular target: SpLsb1
# How it was run: as §1
# SpLsb4 = molecular target: SpLsb4
# How it was run: as §1
# SpMyo1 = molecular target: SpMyo1
# How it was run: as §1
# SpNbp2 = molecular target: SpNbp2
# How it was run: as §1
# SpPex13 = molecular target: SpPex13
# How it was run: as §1
# SpRvs167 = molecular target: SpRvs167
# How it was run: as §1
# SpSla1-D1-D2 = molecular target: SpSla1-D1-D2
# How it was run: as §1
# SpSla1-D3 = molecular target: SpSla1-D3
# How it was run: as §1
# AgAbp1 = molecular target: AgAbp1
# How it was run: as §1
# AgBbc1 = molecular target: AgBbc1
# How it was run: as §1
# AgBem1-D1 = molecular target: AgBem1-D1
# How it was run: as §1
# AgBzz1-D1 = molecular target: AgBzz1-D1
# How it was run: as §1
# AgBzz1-D2 = molecular target: AgBzz1-D2
# How it was run: as §1
# AgCyk3 = molecular target: AgCyk3
# How it was run: as §1
# AgFus1 = molecular target: AgFus1
# How it was run: as §1
# AgHof1 = molecular target: AgHof1
# How it was run: as §1
# AgHse1 = molecular target: AgHse1
# How it was run: as §1
# AgLsb1 = molecular target: AgLsb1
# How it was run: as §1
# AgLsb4 = molecular target: AgLsb4
# How it was run: as §1
# AgMyo5 = molecular target: AgMyo5
# How it was run: as §1
# AgNbp2 = molecular target: AgNbp2
# How it was run: as §1
# AgRvs167 = molecular target: AgRvs167
# How it was run: as §1
# AgSho1 = molecular target: AgSho1
# How it was run: as §1
# AgSla1-D1-D2 = molecular target: AgSla1-D1-D2
# How it was run: as §1
# AgSla1-D3 = molecular target: AgSla1-D3
# How it was run: as §1
# CaAbp1-D1 = molecular target: CaAbp1-D1
# How it was run: as §1
# CaAbp1-D2 = molecular target: CaAbp1-D2
# How it was run: as §1
# CaBbc1 = molecular target: CaBbc1
# How it was run: as §1
# CaBem1-D1 = molecular target: CaBem1-D1
# How it was run: as §1
# CaBzz1-D1 = molecular target: CaBzz1-D1
# How it was run: as §1
# CaBzz1-D2 = molecular target: CaBzz1-D2
# How it was run: as §1
# CaCyk3 = molecular target: CaCyk3
# How it was run: as §1
# CaFus1 = molecular target: CaFus1
# How it was run: as §1
# CaHof1 = molecular target: CaHof1
# How it was run: as §1
# CaHse1 = molecular target: CaHse1
# How it was run: as §1
# CaLsb1 = molecular target: CaLsb1
# How it was run: as §1
# CaLsb4 = molecular target: CaLsb4
# How it was run: as §1
# CaMyo5 = molecular target: CaMyo5
# How it was run: as §1
binder,measurement,setting,value
DFTLPPPPPPPGLDE,SPOT peptide array binding signal intensity,CaNbp2,20
same,SPOT peptide array binding signal intensity,CaRvs167,≤ 0
same,SPOT peptide array binding signal intensity,CaRvs167-3,≤ 0
same,SPOT peptide array binding signal intensity,CaSho1,≤ 0
same,SPOT peptide array binding signal intensity,CaSla1-D1-D2,≤ 0
same,SPOT peptide array binding signal intensity,CaSla1-D3,≤ 0
same,SPOT peptide array binding signal intensity,ScAbp1,≤ 0
same,SPOT peptide array binding signal intensity,ScBbc1,≤ 0
same,SPOT peptide array binding signal intensity,ScBem1-D1,≤ 0
same,SPOT peptide array binding signal intensity,ScBzz1-D1,≤ 0
same,SPOT peptide array binding signal intensity,ScBzz1-D2,1
same,SPOT peptide array binding signal intensity,ScCyk3,0.5
same,SPOT peptide array binding signal intensity,ScFus1,3
same,SPOT peptide array binding signal intensity,ScHof1,14.8
same,SPOT peptide array binding signal intensity,ScHse1,≤ 0
same,SPOT peptide array binding signal intensity,ScLsb1,≤ 0
same,SPOT peptide array binding signal intensity,ScLsb2,3.5
same,SPOT peptide array binding signal intensity,ScLsb3,≤ 0
same,SPOT peptide array binding signal intensity,ScLsb4,≤ 0
same,SPOT peptide array binding signal intensity,ScMyo3,2030
same,SPOT peptide array binding signal intensity,ScMyo5,1990
same,SPOT peptide array binding signal intensity,ScNbp2,18
same,SPOT peptide array binding signal intensity,ScPex13,≤ 0
same,SPOT peptide array binding signal intensity,ScRvs167,3.33
same,SPOT peptide array binding signal intensity,ScSho1,≤ 0
same,SPOT peptide array binding signal intensity,ScSla1-D1-D2,≤ 0
same,SPOT peptide array binding signal intensity,ScSla1-D3,≤ 0
same,SPOT peptide array binding signal intensity,SpAbp1-D1,≤ 0
same,SPOT peptide array binding signal intensity,SpBbc1,≤ 0
same,SPOT peptide array binding signal intensity,SpBzz1-D1,1300
same,SPOT peptide array binding signal intensity,SpBzz1-D2,2.5
same,SPOT peptide array binding signal intensity,SpCyk3,≤ 0
same,SPOT peptide array binding signal intensity,SpHof1,2
same,SPOT peptide array binding signal intensity,SpHof1-2,2.5
same,SPOT peptide array binding signal intensity,SpHof1-3,1.5
same,SPOT peptide array binding signal intensity,SpHse1,≤ 0
same,SPOT peptide array binding signal intensity,SpLsb1,≤ 0
same,SPOT peptide array binding signal intensity,SpLsb4,≤ 0
same,SPOT peptide array binding signal intensity,SpMyo1,1210
same,SPOT peptide array binding signal intensity,SpNbp2,9
same,SPOT peptide array binding signal intensity,SpPex13,≤ 0
same,SPOT peptide array binding signal intensity,SpRvs167,≤ 0
same,SPOT peptide array binding signal intensity,SpSla1-D1-D2,≤ 0
same,SPOT peptide array binding signal intensity,SpSla1-D3,≤ 0
ANNQGPPNLPARDKS,SPOT peptide array binding signal intensity,AgAbp1,4.5
same,SPOT peptide array binding signal intensity,AgBbc1,0.25
same,SPOT peptide array binding signal intensity,AgBem1-D1,3.5
same,SPOT peptide array binding signal intensity,AgBzz1-D1,9.5
same,SPOT peptide array binding signal intensity,AgBzz1-D2,4
same,SPOT peptide array binding signal intensity,AgCyk3,≤ 0
same,SPOT peptide array binding signal intensity,AgFus1,≤ 0
same,SPOT peptide array binding signal intensity,AgHof1,1
same,SPOT peptide array binding signal intensity,AgHse1,≤ 0
same,SPOT peptide array binding signal intensity,AgLsb1,144
same,SPOT peptide array binding signal intensity,AgLsb4,4990
same,SPOT peptide array binding signal intensity,AgMyo5,≤ 0
same,SPOT peptide array binding signal intensity,AgNbp2,≤ 0
same,SPOT peptide array binding signal intensity,AgRvs167,274
same,SPOT peptide array binding signal intensity,AgSho1,≤ 0
same,SPOT peptide array binding signal intensity,AgSla1-D1-D2,≤ 0
same,SPOT peptide array binding signal intensity,AgSla1-D3,0.75
same,SPOT peptide array binding signal intensity,CaAbp1-D1,8
same,SPOT peptide array binding signal intensity,CaAbp1-D2,18.5
same,SPOT peptide array binding signal intensity,CaBbc1,20.5
same,SPOT peptide array binding signal intensity,CaBem1-D1,≤ 0
same,SPOT peptide array binding signal intensity,CaBzz1-D1,6.5
same,SPOT peptide array binding signal intensity,CaBzz1-D2,4.5
same,SPOT peptide array binding signal intensity,CaCyk3,≤ 0
same,SPOT peptide array binding signal intensity,CaFus1,≤ 0
same,SPOT peptide array binding signal intensity,CaHof1,≤ 0
same,SPOT peptide array binding signal intensity,CaHse1,38.8
same,SPOT peptide array binding signal intensity,CaLsb1,≤ 0
same,SPOT peptide array binding signal intensity,CaLsb4,5930
same,SPOT peptide array binding signal intensity,CaMyo5,0.5
same,SPOT peptide array binding signal intensity,CaNbp2,≤ 0
same,SPOT peptide array binding signal intensity,CaRvs167,2230
same,SPOT peptide array binding signal intensity,CaRvs167-3,3
same,SPOT peptide array binding signal intensity,CaSho1,≤ 0
same,SPOT peptide array binding signal intensity,CaSla1-D1-D2,≤ 0
same,SPOT peptide array binding signal intensity,CaSla1-D3,≤ 0
same,SPOT peptide array binding signal intensity,ScAbp1,7
same,SPOT peptide array binding signal intensity,ScBbc1,2
same,SPOT peptide array binding signal intensity,ScBem1-D1,≤ 0
same,SPOT peptide array binding signal intensity,ScBzz1-D1,5
same,SPOT peptide array binding signal intensity,ScBzz1-D2,1
same,SPOT peptide array binding signal intensity,ScCyk3,≤ 0
same,SPOT peptide array binding signal intensity,ScFus1,2
same,SPOT peptide array binding signal intensity,ScHof1,2
same,SPOT peptide array binding signal intensity,ScHse1,42.5
same,SPOT peptide array binding signal intensity,ScLsb1,645
same,SPOT peptide array binding signal intensity,ScLsb2,5
same,SPOT peptide array binding signal intensity,ScLsb3,7290
same,SPOT peptide array binding signal intensity,ScLsb4,4380
same,SPOT peptide array binding signal intensity,ScMyo3,≤ 0
same,SPOT peptide array binding signal intensity,ScMyo5,≤ 0
same,SPOT peptide array binding signal intensity,ScNbp2,≤ 0
same,SPOT peptide array binding signal intensity,ScPex13,472
same,SPOT peptide array binding signal intensity,ScRvs167,2820
same,SPOT peptide array binding signal intensity,ScSho1,≤ 0
same,SPOT peptide array binding signal intensity,ScSla1-D1-D2,≤ 0
same,SPOT peptide array binding signal intensity,ScSla1-D3,0.75
same,SPOT peptide array binding signal intensity,SpAbp1-D1,≤ 0
same,SPOT peptide array binding signal intensity,SpBbc1,≤ 0
same,SPOT peptide array binding signal intensity,SpBzz1-D1,6
same,SPOT peptide array binding signal intensity,SpBzz1-D2,≤ 0
same,SPOT peptide array binding signal intensity,SpCyk3,≤ 0
same,SPOT peptide array binding signal intensity,SpHof1,0.5
same,SPOT peptide array binding signal intensity,SpHof1-2,5.5
same,SPOT peptide array binding signal intensity,SpHof1-3,6.75
same,SPOT peptide array binding signal intensity,SpHse1,≤ 0
same,SPOT peptide array binding signal intensity,SpLsb1,91
same,SPOT peptide array binding signal intensity,SpLsb4,6520
same,SPOT peptide array binding signal intensity,SpMyo1,≤ 0
same,SPOT peptide array binding signal intensity,SpNbp2,≤ 0
same,SPOT peptide array binding signal intensity,SpPex13,≤ 0
same,SPOT peptide array binding signal intensity,SpRvs167,3210
same,SPOT peptide array binding signal intensity,SpSla1-D1-D2,≤ 0
same,SPOT peptide array binding signal intensity,SpSla1-D3,≤ 0

# From the supplement of paper PMC4466140
